Most compounds without a hit are left out; they make up all but 12% or so of the library.
HP1b chromo inh = HP1-beta chromodomain-methylated histone interaction inhibition; Potency, µM (series often up to 114 µM), for the others: at the top dose activity change, negative = inhibition, actives largely listed as inhibitors; P83916; 0.56% of 390,000 active; AlphaScreen HP1-beta / biotin-H3K9me3 peptide binding; further: potency means the concentration at half of the fitted maximal effect; nearly all actives have a fitted effect of over 70% in size
Target sequence (P83916 whole entry, looked up): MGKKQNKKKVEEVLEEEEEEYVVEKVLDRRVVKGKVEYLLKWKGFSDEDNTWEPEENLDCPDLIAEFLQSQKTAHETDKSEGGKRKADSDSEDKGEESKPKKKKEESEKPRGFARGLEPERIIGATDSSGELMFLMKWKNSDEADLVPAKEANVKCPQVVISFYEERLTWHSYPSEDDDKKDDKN
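HP1-beta protein (50 nM final) preincubated 30 min at room temperature with biotinylated H3(1-18)K9me3 peptide (50 nM) in PBS pH 7.4, 0.01% Tween-20, then compound added for 30 min. AlphaScreen streptavidin donor/nickel chelate acceptor beads (10 ug/mL final), 30 min dark, luminescence read.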
G9a block = G9a (human) methyltransferase inhibition; Q96KQ7; G9a H3K9 monomethylation, AlphaScreen, 2 h; Potency, µM (titrated, usually from 102 µM), for the others: top-dose activity, negative = inhibition, actives largely listed as inhibitors; 8.8% of 350,000 active; AID 504332; further: potency means the concentration at half of the fitted maximal effect; on the % scale 0 is the no-effect control and ±100 the full control effect; nearly all actives have a fitted effect of over 75% in size
Target sequence (Q96KQ7 913-1193 limits assumed): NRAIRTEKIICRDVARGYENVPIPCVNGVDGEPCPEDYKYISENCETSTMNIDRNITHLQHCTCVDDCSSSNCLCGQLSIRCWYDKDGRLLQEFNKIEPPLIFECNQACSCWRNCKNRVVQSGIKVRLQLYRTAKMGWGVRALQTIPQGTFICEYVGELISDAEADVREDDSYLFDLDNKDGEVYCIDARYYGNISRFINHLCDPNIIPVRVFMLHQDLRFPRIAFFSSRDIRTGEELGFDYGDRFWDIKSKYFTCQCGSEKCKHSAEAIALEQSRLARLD
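G9a (20 nM) preincubated 15 min RT with compounds, then 500 nM biotinylated H3K9 peptide and 20 uM SAM added; 2 h RT reaction. Monomethyl-H3K9 product detected by AlphaScreen with anti-H3K9me1 antibody, streptavidin donor and anti-rabbit IgG acceptor beads.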
JMJD2A Tudor = JMJD2A Tudor domain (human) inhibition | O75164 | AlphaScreen JMJD2A-Tudor / H3K4me3 peptide binding | Potency, µM (highest dose often 114 µM), inactives show at the highest dose activity change, negative = inhibition, hits mostly inhibitors | 4.4% of 390,000 active | AID 504339; further: potency means the concentration at half of the fitted maximal effect; on the % scale 0 is the no-effect control and ±100 the full control effect; nearly all actives have a fitted effect of over 50% in size
PLK1 PBD inh = PLK1 (human) polo-box domain binding inhibition. P53350. Plk1 PBD binding of FITC phosphopeptide, fluorescence polarization. Potency, µM, without a hit: max response, negative = inhibition, most hits filed as inhibitors. 2.8% of 360,000 active. AID 720504; further: potency means the concentration at half of the fitted maximal effect; series mostly up to about 57 µM; on the % scale 0 is the no-effect control and ±100 the full control effect; nearly all actives have a fitted effect of over 65% in size
BAZ2B inh = inhibitors of human BAZ2B bromodomain; Q9UIF8; AlphaScreen BAZ2B-H3K14Ac peptide displacement; Potency, µM (doses to about 114 µM), for inactives: at the top dose activity change, negative = inhibition, actives largely listed as inhibitors; 4.4% of 360,000 active; further: potency means the concentration at half of the fitted maximal effect; on the % scale 0 is the no-effect control and ±100 the full control effect; nearly all actives have a fitted effect of over 60% in size
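AlphaScreen displacement: compounds (up to 110uM) incubated 30 min at room temperature with a preformed 50 nM BAZ2B/50 nM biotinylated H3K14Ac peptide complex in PBS pH 7.4 with Tween-20. Donor and acceptor beads at 10 ug/mL final added, 20 min light-protected before reading.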
PI5P4K alpha inh = blocks human PI5P4K alpha kinase activity; 1.2% of 330,000 active; PI5P4Kalpha enzyme, ADP-Glo luminescence, 60 min; active compounds read low; max response, %; P48426; AID 652105; active means max response of -50% or lower; inconclusive means between -30% and -50%; inactive means -30% or higher; further: value at the top dose of about 77 µM; on the % scale 0 is the no-effect control and ±100 the full control effect
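ADP-Glo luminescence end-point read after a 60 min room-temperature kinase reaction of PI5P4Kalpha plus substrate, initiated with ATP at 5 microM final. Buffer: 0.038 M HEPES pH 7.4, EGTA, 0.1% CHAPS, 5% DMSO.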
An asterisk follows results filed as active; ? = inconclusive; . = no result given; ! = not active in a repeat; [ ] = another dose, or the depositor's remark. Unless noted, the call rests on the fitted dose curve; in most records, active means well fitted curve in the direction sought with a large enough effect; inconclusive means small, poorly fitted or top-dose-only effect, or another doubt; inactive means no such curve, though single readings can be large; an effect the other way counts as inactive or inconclusive.

SMILES | HP1b chromo inh | G9a block | JMJD2A Tudor | PLK1 PBD inh | BAZ2B inh | PI5P4K alpha inh
Cc1ccc(NC(=S)N(CCCN2CCOCC2)Cc2ccco2)cc1 | 26% | 40µM* | -6% | ? | -14% | -3
O=C(CSc1nnc(C2CC2)n1C1CC1)c1ccc(F)cc1 | 33% | 19%[59 µM] | 3% | -1% | 12% | -2
COc1ccccc1C(=O)NC(=O)COC(=O)c1nccnc1N | 11% | . | 40µM* | 2% | . | 0
CN1CCN(c2ccccc2NC(=O)c2ccc(-c3ccc(Br)cc3)o2)CC1 | 11% | . | -17% | 0% | ? | -4
COc1cc2nc(Nc3ccc(F)cc3)nc(N)c2cc1OC | 28% | 79µM* | -19% | 4% | -24% | -2
Cc1cc(Cn2ccnc2)c(C)c([N+](=O)[O-])c1Cn1ccnc1 | 31% | 11% | -9% | -13% | 79µM* | 0
CCCN(CCC)S(=O)(=O)c1ccc(C(=O)Nc2nnc(CSC)o2)cc1 | -9% | -31% | 50µM* | ? | ? | -1
CCOC(=O)c1sc(S(C)(=O)=O)c2c1CCc1conc1-2 | 30% | 56µM* | -2% | -10% | -21% | 1
NCCSC1CC(=O)N(c2ccc(F)cc2)C1=O (centres undefined) | 34% | . | -16% | -16% | -7% | 0
CC(C)[C@@H]1NC(=O)c2cc([N+](=O)[O-])cc(I)c2NCCC[C@@H](C(N)=O)NC(=O)[C@H](CO)NC1=O | 32% | 40µM* | -18% | 0% | ? | 0
CCOc1ccc(-c2nc(SCC(=O)c3ccccc3)n[nH]2)cc1 | 20% | 14µM* | 25µM* | . | -15% | .
O=C1C(=O)N(O)C2CCCCC2N1O (centres undefined) | 21% | 7.9µM* | ? | 0% | ? | -8
CCOc1ccc(-c2cnc(NCc3cccc(Cl)c3)n2C)cc1 | ? | 7.9µM* | 20µM* | . | ? | .
Nc1nnc(/C=C/c2ccccc2Cl)s1 | 6% | 50µM* | 2% | ? | 2% | -22
COc1ccc(CCNCC(O)c2ccccc2)cc1 (centres undefined) | -4% | 14µM* | 5µM* | -3% | 56µM* | 4
CCOC(=O)c1ccc(NC(=O)c2cc3c(n(-c4ccc(C)cc4)c2=O)CC(C)(C)CC3=O)cc1 | 36% | ? | -17% | . | -1% | .
Cc1oc(-c2ccc(C(=O)NCc3cccc(F)c3)cc2)nc1COc1ccccc1 | 49% | -1%[59 µM] | 3% | . | -1% | .
CSc1sccc1/C=N/O | 16% | 35% | 10% | 0% | -8% | 1
COc1ccc(N(CC(O)CN2CCOCC2)S(=O)(=O)c2ccccc2)cc1 (centres undefined) | -14% | -9% | -12% | -2% | -8% | -1
Cc1ccccc1Cn1cc(NC(=O)c2nn(C)cc2Cl)cn1 | 19% | -5%[59 µM] | -18% | -14% | 3% | -2
COc1ccc(/C=C2\CCCc3c2nc2ccccc2c3C(=O)OCC(=O)c2c(N)n(C)c(=O)n(C)c2=O)cc1 | . | 5%[59 µM] | . | . | 3% | .
CCOC(=O)C1=C(C)NC(C)=C(C(=O)OCC)C1c1ccccc1C=CC(=O)OC(C)(C)C | . | 68%[59 µM] | . | . | . | .
CC(=O)NNC(=S)NC(=O)c1cccc([N+](=O)[O-])c1 | ? | ? | 8.9µM* | 24µM* | ? | ?
Clc1ccc(CSc2ncnc3c2ncn3C2CCCCO2)cc1 (centres undefined) | 65% | . | 21% | 5% | . | 2
CCCCC(=O)NC(=S)NNC(=O)c1ccc(OC)cc1 | 36% | 3%[12.7 µM] | -1% | -2% | 4% | ?
SMILES | HP1b chromo inh | G9a block | JMJD2A Tudor | PLK1 PBD inh | BAZ2B inh | PI5P4K alpha inh
O=C(CONS(=O)(=O)c1ccc(Cl)cc1)NCCNc1ncc(C(F)(F)F)cc1Cl | 28% | 56µM* | -17% | -24% | -16% | 15
COc1ccc2oc(C(=O)Nc3nc4ccccc4[nH]3)c(C)c2c1 | 45% | 8%[12.7 µM] | -3% | 14% | -1% | -5
CCOC(=O)[C@]12CCCC=C1N(CCC1=CCCCC1)C(=O)[C@H](CC(=O)NCCCN1CCCC1=O)C2 | . | . | . | -14% | . | 4
Cc1csc(=O)n1CCC(=O)OCC(=O)Nc1ccc(F)c(F)c1F | 12% | -8% | -8% | 3% | -4% | -1
COc1cc(CCC(=O)NCc2ccc3c(c2)CCN3C(=O)c2ccc(F)cc2)cc(OC)c1OC | 40% | 4%[59 µM] | -14% | . | -3% | .
Cn1cccc1CC(=O)N/N=C/c1cccc([N+](=O)[O-])c1 | -22% | ? | ? | -12% | ? | -13
Cc1ccc(-c2nnn(CC(=O)N(c3cccc(F)c3)C(C(=O)NC(C)(C)C)c3ccco3)n2)o1 (centres undefined) | 27% | 50µM* | -13% | -5% | -27% | 0
CCC(C)NCCCOc1c(C)cc(C)cc1Br (centres undefined) | -36% | 8.9µM* | ? | -11% | 79µM* | -4
Cc1ccc(S(=O)(=O)N2CCN(c3nc(-c4cccs4)nc4ccccc34)CC2)c(C)c1 | 42% | . | -7% | . | . | .
COC1OC(COCc2ccccc2)C(N)C(OCc2ccccc2)C1OCc1ccccc1 (centres undefined) | 16% | . | -14% | 0% | . | 16
Cc1ccc2c(c1)C(=O)C1(O)CCN(c3ccccc3)C1=N2 (centres undefined) | . | 15%[59 µM] | . | . | . | .
O=C(Nc1ccc(N2CCCCCC2)cc1)c1cccc(S(=O)(=O)N2CCOCC2)c1 | -45% | 1.8µM* | 25µM* | 4% | 32µM* | -11
CN(C)Cc1c(O)ccc2ccccc12 | 36% | 7.9µM* | 5%[11.4 µM] | ? | -18% | -5
S=C(Nc1cccnc1)NC1CCCCCCC1 | 30% | 14%[59 µM] | -2% | -24% | 0% | -3
CC(=O)N1CCN(c2ccccc2NC(=O)c2ccc(Br)o2)CC1 | 13% | -7% | 2% | -8% | -4% | -7
COc1cc(C(C2=C(O)CC(C)(C)CC2=O)C2C(=O)CC(C)(C)CC2=O)cc(OC)c1OC (centres undefined) | -1% | ? | -29%[57.1 µM] | 19µM* | ? | -6
O=c1[nH]c2ccccc2nc1Cc1ccc([N+](=O)[O-])cc1 | 29% | 50µM* | -4% | -22% | -1% | 3
O=C(Nc1ccc(Nc2ccncc2)cc1)c1ccc(Nc2ccnc3ccc([N+](=O)[O-])cc23)cc1 | -28% | . | 100µM* | 0% | -19% | ?
CCN=c1scc(-c2ccc(F)cc2)n1/N=C/c1ccccn1 | ? | 16µM* | ? | -12% | . | -3

Source: PubChem (National Center for Advancing Translational Sciences (NCATS))
